{"source": "a collection of fitness landscapes (doi:10.1016/j.celrep.2020.107928)", "parents": {"B1": {"name": "Caulobacter ParB omega fusion; a variant is named by its letters at X, in order, B8GW30 (parent)", "chain": "MESVVVGEPGMSEGRRGLGRGLSALLGEVDAAPAQAPGEQLGGSREAPIEILQRNPDQPRRTFREEDLEDLSNSIREKGVLQPILVRPSPDTAGEYQIVAGERAWRAAQRAGLKTVPIMVRELDDLAVLEIGIIENVQRADLNVLEEALSYKVLMEKFERTQENIAQTIGKSXSHVANXMRLLXLPDEVQSYLVSGELTAXHARAIAAAADPVALAKQIIEGGLSVRETEALARKAPNLSAGKSKGGRPPRVKDTDTQALESDLSSVLGLDVSIDHRGSTGTLTITYATLEQLDDLCNRLTRGI"}}, "note": "Over roughly 81,000 sequences, “one-hybrid fitness for binding parS DNA” has its median near -0.17; the highest 2% begin near 0.51. Many of the other results were omitted from the sample, so the highest values are more common in it than they were."}
{"variants_of": "B1", "assay": "one-hybrid fitness for binding parS DNA (scaled: cognate 1, non-cognate 0); higher = stronger binding", "conditions": "with parS DNA site", "how_it_was_run": "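Values were rescaled so that cognate is 1 and non-cognate is 0. Each is a fitness, the log change in a variant's read ratio to wild type from Illumina reads of plasmids before and after selection, with three replicate libraries pooled and variants under 10 reads dropped. Selection of the Caulobacter ParB libraries, four specificity codons randomised, used E. coli USO with a HIS3 reporter, site 19 bp from the promoter, on M9-minus-histidine with 0.1 mM IPTG and 5 mM 3-AT for 48 hours at 37°C.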"}
{"variant": "TVWR", "one-hybrid fitness for binding parS DNA": "≤ 0.2"}
{"variant": "ANGP", "one-hybrid fitness for binding parS DNA": "≤ 0.2"}
{"variant": "NLAR", "one-hybrid fitness for binding parS DNA": "≤ 0.2"}
{"variant": "SREP", "one-hybrid fitness for binding parS DNA": "≤ 0.2"}
{"variant": "GNAS", "one-hybrid fitness for binding parS DNA": "≤ 0.2"}
{"variant": "RTED", "one-hybrid fitness for binding parS DNA": "≤ 0.2"}
{"variant": "RIEP", "one-hybrid fitness for binding parS DNA": "≤ 0.2"}
{"variant": "RMES", "one-hybrid fitness for binding parS DNA": 0.956}
{"variant": "RTES", "one-hybrid fitness for binding parS DNA": 0.985}
{"variant": "RMEP", "one-hybrid fitness for binding parS DNA": "≤ 0.2"}
{"variant": "RTEH", "one-hybrid fitness for binding parS DNA": 0.208}
{"variant": "RKEP", "one-hybrid fitness for binding parS DNA": "≤ 0.2"}
{"variant": "RIEN", "one-hybrid fitness for binding parS DNA": 0.279}
{"variant": "RKES", "one-hybrid fitness for binding parS DNA": 0.899}
{"variant": "RIES", "one-hybrid fitness for binding parS DNA": 0.93}
{"variant": "RKEN", "one-hybrid fitness for binding parS DNA": 0.351}
{"variant": "RMED", "one-hybrid fitness for binding parS DNA": "≤ 0.2"}
{"variant": "SVCD", "one-hybrid fitness for binding parS DNA": "≤ 0.2"}
{"variant": "VPCS", "one-hybrid fitness for binding parS DNA": "≤ 0.2"}
{"variant": "QSKG", "one-hybrid fitness for binding parS DNA": "≤ 0.2"}
{"variant": "MNTS", "one-hybrid fitness for binding parS DNA": "≤ 0.2"}
{"variant": "SEHV", "one-hybrid fitness for binding parS DNA": "≤ 0.2"}
{"variant": "RLMV", "one-hybrid fitness for binding parS DNA": "≤ 0.2"}
{"variant": "TMAV", "one-hybrid fitness for binding parS DNA": "≤ 0.2"}
{"variant": "QAEE", "one-hybrid fitness for binding parS DNA": "≤ 0.2"}
{"variant": "RSDI", "one-hybrid fitness for binding parS DNA": "≤ 0.2"}
{"variant": "RMVP", "one-hybrid fitness for binding parS DNA": 0.206}
{"variant": "RMKF", "one-hybrid fitness for binding parS DNA": 0.439}
{"variant": "RMKQ", "one-hybrid fitness for binding parS DNA": "≤ 0.2"}
{"variant": "RMVC", "one-hybrid fitness for binding parS DNA": 0.96}
{"variant": "RMVH", "one-hybrid fitness for binding parS DNA": "≤ 0.2"}
{"variant": "RMKC", "one-hybrid fitness for binding parS DNA": 0.849}
{"variant": "EAIW", "one-hybrid fitness for binding parS DNA": "≤ 0.2"}
{"variant": "RSTD", "one-hybrid fitness for binding parS DNA": "≤ 0.2"}
{"variant": "RKTS", "one-hybrid fitness for binding parS DNA": 0.815}
{"variant": "RITS", "one-hybrid fitness for binding parS DNA": 0.992}
{"variant": "RSTH", "one-hybrid fitness for binding parS DNA": 0.234}
{"variant": "RTTP", "one-hybrid fitness for binding parS DNA": "≤ 0.2"}
{"variant": "RITH", "one-hybrid fitness for binding parS DNA": 0.214}
{"variant": "RTTH", "one-hybrid fitness for binding parS DNA": 0.232}
{"variant": "RITN", "one-hybrid fitness for binding parS DNA": 0.409}
{"variant": "RKTH", "one-hybrid fitness for binding parS DNA": "≤ 0.2"}
{"variant": "RKTD", "one-hybrid fitness for binding parS DNA": "≤ 0.2"}
{"variant": "RTTS", "one-hybrid fitness for binding parS DNA": 0.943}
{"variant": "RSTS", "one-hybrid fitness for binding parS DNA": 0.986}
{"variant": "IIGK", "one-hybrid fitness for binding parS DNA": "≤ 0.2"}
{"variant": "ENYG", "one-hybrid fitness for binding parS DNA": "≤ 0.2"}
{"variant": "PEAY", "one-hybrid fitness for binding parS DNA": "≤ 0.2"}
{"variant": "HKGC", "one-hybrid fitness for binding parS DNA": "≤ 0.2"}
{"variant": "KDVC", "one-hybrid fitness for binding parS DNA": "≤ 0.2"}
{"variant": "LAWM", "one-hybrid fitness for binding parS DNA": "≤ 0.2"}
{"variant": "IPRY", "one-hybrid fitness for binding parS DNA": "≤ 0.2"}
{"variant": "RCTS", "one-hybrid fitness for binding parS DNA": 0.984}
{"variant": "RHTP", "one-hybrid fitness for binding parS DNA": "≤ 0.2"}
{"variant": "RFTH", "one-hybrid fitness for binding parS DNA": "≤ 0.2"}
{"variant": "RLTP", "one-hybrid fitness for binding parS DNA": "≤ 0.2"}
{"variant": "RFTS", "one-hybrid fitness for binding parS DNA": 1.01}
{"variant": "RPTS", "one-hybrid fitness for binding parS DNA": "≤ 0.2"}
{"variant": "RFTP", "one-hybrid fitness for binding parS DNA": "≤ 0.2"}
{"variant": "RCTN", "one-hybrid fitness for binding parS DNA": 0.475}
{"variant": "RHTN", "one-hybrid fitness for binding parS DNA": 0.384}
{"variant": "RLTS", "one-hybrid fitness for binding parS DNA": 0.984}
{"variant": "RLTH", "one-hybrid fitness for binding parS DNA": 0.232}
{"variant": "RHTS", "one-hybrid fitness for binding parS DNA": 0.893}
{"variant": "CLVL", "one-hybrid fitness for binding parS DNA": "≤ 0.2"}
{"variant": "FTSY", "one-hybrid fitness for binding parS DNA": "≤ 0.2"}
{"variant": "KNRS", "one-hybrid fitness for binding parS DNA": "≤ 0.2"}
{"variant": "LLFA", "one-hybrid fitness for binding parS DNA": "≤ 0.2"}
{"variant": "AVGG", "one-hybrid fitness for binding parS DNA": "≤ 0.2"}
{"variant": "AARP", "one-hybrid fitness for binding parS DNA": "≤ 0.2"}
{"variant": "SKSL", "one-hybrid fitness for binding parS DNA": "≤ 0.2"}
{"variant": "VMLN", "one-hybrid fitness for binding parS DNA": "≤ 0.2"}
{"variant": "SWPW", "one-hybrid fitness for binding parS DNA": "≤ 0.2"}
{"variant": "AGLI", "one-hybrid fitness for binding parS DNA": "≤ 0.2"}
{"variant": "MFAT", "one-hybrid fitness for binding parS DNA": "≤ 0.2"}
{"variant": "RMTD", "one-hybrid fitness for binding parS DNA": 0.207}
{"variant": "RMTN", "one-hybrid fitness for binding parS DNA": 0.45}
{"variant": "RMTS", "one-hybrid fitness for binding parS DNA": 0.975}
